Screens from PubChem BioAssay.
CapD inh – Bacillus anthracis CapD inhibitors, primary screen, biochemical, fluorescence intensity; CapD gamma-glutamyltranspeptidase (Bacillus anthracis Ames Ancestor); 140,000 tested, 0.23% active; z-score (test concentration not listed); purified CapD enzyme, fluorescence intensity read-out; hits give low values; in the data active = z-score mostly below about -2.9, no sharp cut-off; inactive = mostly above about -1.9
AID504770 – growth inhibition of E. coli YBA685, primary screen, V. cholerae RctB inhibitors; 130,000 tested, 0.27% active; E. coli YBA685 rctB-dependent plasmid, OD600 growth, 3 h; hits give low values; z-score (no concentration beside the values); AID 504770, 2011; in the data active = z-score below about -2, passing the limit was not always enough
Hits are given with their value. This is a sample that favours compounds with a hit; in the whole collection about 0.4% have one here.

CS(=O)(=O)c1cnc(-c2ccc(C(F)(F)F)nc2)nc1-c1cccc(F)c1 was read as CapD inh inactive.
For COc1nc(-c2ccccc2)cc(C(F)(F)F)n1 the results were CapD inh inactive and AID504770 inactive.
`O=S(=O)(N/N=C/c1ccc2c(c1)OCO2)c1ccc(Cl)cc1` gave CapD inh inactive and AID504770 inactive.
CC(C)(C)C1=CC(C(C#N)C#N)c2ccccc2O1 (centres undefined) was read as CapD inh inactive and AID504770 -2.1.
COc1ccc(NC(=O)CN(C)C2CCCc3ccccc32)c(OC)c1 (centres undefined) was read as AID504770 inactive.
For c1ccc2c(c1)sc1ccccc12 the results were CapD inh -10 and AID504770 inactive.
Cc1cccc(OCCn2c(NC(=O)c3ccc([N+](=O)[O-])cc3)nc3ccccc32)c1 was read as CapD inh inactive.
`CN1CCN(C(c2ccccn2)c2cc(Cl)c3cccnc3c2O)CC1` (centres undefined) gave CapD inh -8.05 and AID504770 inactive.
`N#Cc1ccccc1CO/N=C(\N)c1nonc1N` gave CapD inh inactive and AID504770 inactive.
O=C(ON1C(=O)CCC1=O)c1ccccc1Cl was read as CapD inh inactive and AID504770 inactive.
O=C(O)CSc1sc(=S)sc1SCC(=O)O was read as CapD inh -5 and AID504770 inactive.
`COc1ccc(CNC(=O)CCC2CCCC2)cc1OC` gave AID504770 inactive.
`O=C(ON1C(=O)CCC1=O)c1ccc(Cl)cc1Cl` gave CapD inh -4 and AID504770 inactive.
For COc1cc(/C=C2\SC(=S)N(C(C(=O)O)C(C)C)C2=O)cc(OC)c1O (centres undefined) the results were CapD inh inactive and AID504770 inactive.
For O=C1CSCC(=O)N1c1ccc(F)c(Cl)c1 the results were CapD inh inactive.
N#CC1(C#N)C2C=CC(C2)C1(C#N)C#N was read as CapD inh inactive and AID504770 -5.95.
`CC1(C)Cc2c(c(N3CCOCC3)nc3sc(C#N)c(N)c23)CO1` gave CapD inh inactive and AID504770 inactive.
`O=C(NN1S(=O)(=O)c2ccccc2S1(=O)=O)c1cccc(F)c1` gave CapD inh -4.1.
For CC(=O)n1c(=O)c2ccccc2c(=O)n1-c1ccccc1 the results were CapD inh -4.7 and AID504770 inactive.
For O=C1NC(=S)S/C1=C\c1c(F)cccc1Cl the results were CapD inh -4.1.
For Cc1cccc(CSc2ncn[nH]2)c1 the results were CapD inh inactive and AID504770 inactive.
`CC1COc2c(N3CCN(C)CC3)c(F)cc3c(=O)c(C(=O)N4CCN(c5ncccn5)CC4)cn1c23` (centres undefined) gave AID504770 inactive.
CN(C)CCOC(=O)c1ccc2[nH]c3c(c2c1)CSCC3 was read as CapD inh inactive and AID504770 inactive.
O=C1C=CC(=O)N1c1ccccc1Br was read as CapD inh inactive and AID504770 -3.3.
Cc1ccc(NC(=O)c2sc(=S)n3c2[nH]c(=O)c2ccccc23)c(C)c1 was read as CapD inh inactive and AID504770 inactive.
`O=C(NCc1cccc(C(F)(F)F)c1)C1CCN(c2ncc(-c3ccc(Cl)cc3)cn2)CC1` gave CapD inh inactive.
`O=S(=O)(c1cccc(F)c1)N1CCN(c2cnccn2)CC1` gave CapD inh inactive.
`CCOc1cc(/C=C2\SC(=S)N(C(C(=O)O)C(C)C)C2=O)ccc1O` (centres undefined) gave CapD inh -4.79 and AID504770 inactive.
Cc1c(C#N)sc2ccccc12 was read as CapD inh inactive and AID504770 inactive.
Cc1nc(-n2cccc2)sc1C(=O)NN1C(=O)C2CC=CCC2C1=O (centres undefined) was read as CapD inh inactive.
Screening N#Cc1cc2c(nc1SCC(=O)Nc1nc(-c3ccccc3)cs1)CCCC2 returned CapD inh inactive.
C[C@H]1COc2c(N3CCN(C)CC3)c(F)cc3c(=O)c(C(=O)O)cn1c23 was read as AID504770 -4.4.
Screening O=C(c1ccccc1)c1cc2ccc(O)cc2oc1=O returned CapD inh -6.3 and AID504770 inactive.
`N=C1S/C(=C/c2ccco2)C(=O)N1c1nccs1` gave CapD inh -4.3 and AID504770 inactive.
CCCn1c(C)cc(C(=O)CN(C)S(=O)(=O)c2ccc(F)cc2)c1C was read as AID504770 inactive.
COc1ccc(N2CCN(S(=O)(=O)c3ccc(C)c(Cl)c3)CC2)cc1 was read as CapD inh inactive.
Screening O=C(NN1C(=O)CCC1=O)c1cccc(Br)c1 returned AID504770 inactive.
For CC1COc2c(N3CCN(C)CC3)c(F)cc3c(=O)c(C(=O)O)cn1c23 (centres undefined) the results were CapD inh inactive and AID504770 -5.2.
Screening Cc1nc(Nc2ccc3[nH]c(=O)[nH]c3c2)nc(Nc2ccc3[nH]c(=O)[nH]c3c2)c1[N+](=O)[O-] returned CapD inh inactive.
For CNc1ccc2cccc(O)c2n1 the results were CapD inh inactive and AID504770 -3.3.
Cc1ccc(C)n1-c1ccc(C(=O)O)cc1 was read as CapD inh -13.
For CN(C)S(=O)(=O)N(CC(=O)Nc1ccccc1C(=O)N1CCOCC1)c1ccccc1 the results were CapD inh inactive and AID504770 inactive.
CSc1ccccc1N1C(=O)C=CC1=O was read as CapD inh inactive and AID504770 -2.5.
`O=C(COc1ccccc1Cl)N/N=C/c1ccc(F)cc1Cl` gave CapD inh inactive.
`N#Cc1ccccc1N1C(=O)c2ccccc2S1(=O)=O` gave CapD inh inactive and AID504770 inactive.
Screening COc1ccc(CNC(=O)CSC(C)(C)C)cc1OC returned AID504770 -4.6.
Cc1ccc(C(=O)OCC(=O)c2cc(C)n(Cc3ccco3)c2C)cc1 was read as AID504770 inactive.
O=C1CCC(=O)N1C1CCCCC1 was read as CapD inh inactive and AID504770 inactive.
`N#C/C(=N\O)C(=O)c1ccco1` gave CapD inh -4.6 and AID504770 inactive.
`CC1SC(/N=C/c2ccc(O)cc2)=NNC1=O` (centres undefined) gave CapD inh inactive and AID504770 inactive.
O=c1c[n+]([O-])c2ccccc2n1OCc1ccccn1 was read as CapD inh inactive and AID504770 inactive.
`O=C1C=C2C(=CCOC2O)O1` (centres undefined) gave CapD inh inactive and AID504770 -5.2.
Screening COc1ccccc1C(=O)N(CCCN1C(=O)c2cccc3cccc(c23)C1=O)c1ccccc1OC returned CapD inh inactive.
CC(C)(C)c1ccc(-c2cc3ncc(-c4ccccc4)c(N)n3n2)cc1 was read as CapD inh inactive and AID504770 -2.3.
Screening COc1ccc(/C=N/n2c(N(C(C)=O)C(C)=O)nc(-c3ccccc3)c2-c2ccccc2)cc1 returned CapD inh inactive.
Cc1ccc2oc(=O)n(CC(=O)c3ccc(F)cc3)c2c1 was read as CapD inh inactive and AID504770 inactive.
Screening CCOC(=O)c1ccccc1NC(=O)Cn1c(=O)n(Cc2nc(C)no2)c(=O)c2cc3c(cc21)OCO3 returned CapD inh inactive and AID504770 inactive.
O=C(NCCCN1CCCC1)c1cc2cc3ccc(Cl)cc3nc2o1 was read as CapD inh inactive and AID504770 inactive.
`O=C(OCC(Cc1ccccc1)N(Cc1ccccc1)Cc1ccccc1)N1CCN(c2ccncc2)CC1` (centres undefined) gave CapD inh inactive.
`COc1ccc2c(c1)CCc1c(C(=O)N3C(C)CCCC3C)noc1-2` (centres undefined) gave CapD inh inactive and AID504770 -3.
Screening Oc1c(C(c2ccccn2)N2CCN(c3ccc(F)cc3)CC2)cc(Cl)c2cccnc12 (centres undefined) returned AID504770 inactive.
